{
  "source": "PubChem BioAssay (NCATS)",
  "note": "Inconclusive results are not listed. A number with no mark means an inactive call. Calls of active or inactive are those of the source. The call rests on the fitted dose curve; in most records, active means well fitted inhibition curve with a large enough effect; inconclusive means small, poorly fitted or top-dose-only effect; inactive means no such curve, though single readings can be large or run the other way. Square brackets hold non-standard residues; d marks the D form. Peptide text beside a SMILES is read from it. * marks the point of attachment. ξ: configuration not given here. Hexanoyl = CCCCCC(=O)*; ξL = CC(C)CC(N)C(=O)O",
  "data": [
    {"test": "qHTS for inhibitors of ER calcium dysfunction: SERCaMP assay screened against the NCATS CANVASS Library (AID 1347393); further: nearly all actives have a fitted effect of over 40% in size; further: potency means the concentration at half of the fitted maximal effect; on activity change, negative = inhibition: on the % scale 0 is the no-effect control and ±100 the full control effect", "conditions": "SH-SY5Y GLuc-SERCaMP (Gaussia luciferase released on ER calcium loss) secretion, thapsigargin, luminescence; series mostly up to 76.6 µM; activity change, negative = inhibition: at the top concentration", "source_text": "Natural products and their derivatives continue to be wellsprings of nascent therapeutic potential. However, many laboratories have limited resources for biological evaluation, leaving their previously isolated or synthesized compounds largely or completely untested. To address this issue, the Canvass library of natural products was assembled (https://tripod.nih.gov/canvass), in collaboration with academic and industry researchers, for quantitative high-throughput screening (qHTS) across a diverse set of cell-based and biochemical assays. The pure (>85% purity by liquid chromatography/mass spectrometry [LC/MS]) Canvass library of 346 natural products were submitted by 45 academic laboratories and companies around the world. We collected pure natural products to circumvent deconvolution and structure elucidation due to time and resource limitations. The library was formatted into 1536-well plates and evaluated in 50 qHTS (in an 11-pnt concentration series) bioassays with broad scope of disease-relevant mechanisms. The resulting data set from 50 different assays was then systematically analyzed to identify overall trends and specific natural products with interesting biological activities. Reported herein are the results of each individual qHTS and their corresponding assay protocol. The SERCaMP assay detects ER calcium dysfunction. A Gaussia luciferase-based reporter protein (GLuc-SERCaMP) is expressed in SH-SY5Y cells and secreted in response to ER calcium depletion. Small molecules that stabilize ER calcium inhibit GLuc-SERCaMP release. National Center for Advancing Translational Sciences (NCAwsTS), Rockville, MD National Institute of Health (NIH), Bethesda, Maryland\nSERCaMP assay protocol: 1. In a white-solid bottom 1536-well tissue culture plate (Corning 7494), 5 uL of SH-SY5Y-GLuc SERCaMP MJH297 derived (MP_G) cells were dispensed using a Multidrop Combi (Thermo Fisher Scientific) at a final concentration of 1000 cells / well. 2. The assay plates were incubated for 4 hours at 37C, 5% CO2, 95% humidity to acclimate and attach. 3. […] of compounds (in DMSO; columns 5-48), and positive control Bromocriptine (10 mM; 1:2 dilution; 16-points; n = 2; column 2, rows 1-32) were pin transferred into the assay plates using the Kalypsis pin tool (Wako USA) equipped with a 1536-well pin heads. This yields a final CANVASS compound concentration of 0.001 - 38.2 uM. 4. The assay plates were incubated for 16 hours at 37C, 5% CO2, 95% humidity. 5. After compound treatment, 1 uL per well of (6x) 600 nM Thapsigargin into column 1, rows 17 - 32; column 2, rows 1 - 32; columns 4 - 48, rows 1 - 32 using the BioRAPTR liquid dispenser. As a control 1 uL of (1x) Media was dispensed into column 1, rows 1 - 16; and into column 3, rows 1 - 32. 6. The assay plates were incubated for 4 hours at 37C, 5% CO2, 95% humidity. 7. After 4 hours, 1 uL of (7x) substrate Coelenterazine (diluted 1:200 in Pierce Glow Assay buffer) was dispensed into columns 1 - 48, rows 1 - 32. 8. The plates were centrifuged for 5 seconds at 1000 rpm. 9. Luminescence signal was obtained via the ViewLux plate reader (Perkin Elmer) using the clear emission filter and 1x binning, 5 seconds exposure settings.", "values": [
      {"smiles": "C=CC(CCCCC)C1C(=O)NC(=O)C1C(=O)C1C2C(C)CC(C(=O)O)CC2CC1(O)C(=O)/C=C/C", "note": "(stereo not given)", "activity change, negative = inhibition": "-39.2%"},
      {"smiles": "O=C1CCC(=O)N(O)CCCCCNC(=O)CCC(=O)N(O)CCCCCNC(=O)CCC(=O)N(O)CCCCCN1", "activity change, negative = inhibition": "-11%"},
      {"smiles": "C[C@@]12C[C@@H](C[C@@H]3C(=O)O[C@@H](c4ccoc4)[C@H](OC(=O)c4ccccc4)[C@@H]31)OC2=O", "activity change, negative = inhibition": "-32.2%"},
      {"smiles": "COc1ccc([C@@H]2c3cc4c(cc3C(=O)C(C)C2C)OCO4)cc1OC", "note": "(stereo not given in full)", "Potency": "7.67 µM (active)"},
      {"smiles": "C/C=C/C(=O)C1(O)CC2CC(C(=O)O)CC(C)C2C1C1=C2C(=O)NC(=O)C2=C(CCCCC)C(C)O1", "note": "(stereo not given)", "Potency": "19.3 µM (active)"},
      {"smiles": "C/C=C1/C2=CCCN3C(=O)O[C@H]([C@H]1O)[C@H]23", "activity change, negative = inhibition": "17.4%"},
      {"smiles": "O=c1cc(-c2ccc(O)cc2)oc2cc(O)c([C@@H]3OC(CO)[C@H](O)[C@@H](O)[C@H]3O)c(O)c12", "note": "(stereo not given in full)", "activity change, negative = inhibition": "1.38%"},
      {"smiles": "C/C(=C\\[C@@H](C)CC/C=C/CC/C=C/C(=O)O)[C@@H](O)[C@H](C)C(=O)CCCC1CC(=O)NC(=O)C1", "activity change, negative = inhibition": "-24%"},
      {"smiles": "C=C1CCC2C(C)(C(=O)O)CCC(CC/C(C)=C/C(=O)NC(CCC(N)=O)C(=O)O)[C@@]2(C)C1", "note": "(stereo not given in full)", "activity change, negative = inhibition": "-4.3%"},
      {"smiles": "C=CC(CCCCC)C1C(=O)NC(=O)C1C(=O)C1C(/C=C/C)C=CC2CC(C(=O)O)CC(C)C21", "note": "(stereo not given)", "activity change, negative = inhibition": "5.84%"},
      {"smiles": "CN1C(=O)C(=O)N2C(=C[C@]3(c4c[nH]c5ccccc45)c4ccccc4N[C@H]23)C1=O", "activity change, negative = inhibition": "-24.5%"},
      {"smiles": "CCCCCC(=O)N[C@@H](CC(C)C)C(=O)N[C@H](C=O)CCC(=O)O", "note": "(Hexanoyl-Leu-Glu-aldehyde)", "activity change, negative = inhibition": "-0.775%"},
      {"smiles": "COc1cc(/C=C/C(=O)OC[C@@H](Cc2ccc(O)c(OC)c2)[C@@H](COC(=O)/C=C/c2ccc(O)c(OC)c2)Cc2ccc(O)c(OC)c2)ccc1O", "Potency": "3.43 µM (active)"},
      {"smiles": "C=C(C)C(=O)O[C@H]1C[C@@]2(C)OC(=CC2=O)/C(C)=C\\[C@H]2OC(=O)C(=C)[C@H]12", "Potency": "0.216 µM (active)"},
      {"smiles": "COc1c(O)cc(O)c2c(=O)cc(-c3ccccc3)oc12", "activity change, negative = inhibition": "-13.2%"},
      {"smiles": "CC(C)=CCC[C@]1(C)[C@H]2CC(=O)[C@@]3(CO3)[C@@H]1C2", "activity change, negative = inhibition": "-23.5%"},
      {"smiles": "COC1C(C)OC(OCC23C[C@@H]4[C@H](C)CC[C@H]4C4(C=O)CC2C=C(C(C)C)C34C(=O)O)[C@@H](O)[C@H]1O", "note": "(stereo not given in full)", "activity change, negative = inhibition": "-0.795%"},
      {"smiles": "COC12OC1(C13OC1(OC)C(=O)c1cc4cc(C)oc(=O)c4c(O)c1C3O)C(O)c1c(cc3cc(C)oc(=O)c3c1O)C2=O", "note": "(stereo not given)", "activity change, negative = inhibition": "3.35%"},
      {"smiles": "O=Cc1ccc2n1C[C@]1(C[C@H](O)[C@@H](CO)O1)OC2", "activity change, negative = inhibition": "-35.5%"},
      {"smiles": "C/C=C1/CN2C3CC1C1C=CC(=O)N4c5ccccc5[C@@]3(C[C@@H]2C2=C[C@H]3C5CC6N(CC[C@@]67c6ccccc6N(C2=O)[C@@H]37)C/C5=C/C)[C@H]14", "note": "(stereo not given in full)", "Potency": "0.216 µM (active)"},
      {"smiles": "COc1ccc([C@@H]2c3cc4c(cc3C(=O)[C@H](C)C2C)OCO4)cc1OC", "note": "(stereo not given in full)", "activity change, negative = inhibition": "14.1%"},
      {"smiles": "C[n+]1cc2cc(C(N)=O)[nH]c3c(=N)c(Cl)c(N)c1c23", "activity change, negative = inhibition": "-6.52%"},
      {"smiles": "C/C1=C/[C@@H](C)[C@H](O)[C@@H](O)/C=C/CC/C=C/C(=O)O[C@@H]1[C@H](C)C(=O)/C=C/CC1CC(=O)NC(=O)C1", "activity change, negative = inhibition": "-42.5%"},
      {"smiles": "CCC(=O)CCCCC[C@@H]1NC(=O)[C@H]2CCCCN2C(=O)[C@H](C(C)C)NC(=O)[C@H](Cc2cn(OC)c3ccccc23)NC1=O", "activity change, negative = inhibition": "445%"},
      {"smiles": "C/C(=C\\[C@@H](C)CC/C=C/CC/C=C/C(=O)O)[C@H](O)[C@H](C)C(=O)CCCC1CC(=O)NC(=O)C1", "activity change, negative = inhibition": "-5.39%"},
      {"smiles": "COc1cc(C2C3=C(Cc4cc5c(cc42)OCO5)C(=O)OC3)cc(OC)c1OC", "note": "(stereo not given)", "activity change, negative = inhibition": "187%"},
      {"smiles": "O=C1CC(c2ccc(O)cc2)Oc2ccccc21", "note": "(stereo not given)", "Potency": "34.3 µM (active)"},
      {"smiles": "CC(=O)N[C@H](C)c1nc(/C=C/C=C/C(=O)CC2CC(=O)CC[C@]2(C)O)cs1", "note": "(stereo not given in full)", "activity change, negative = inhibition": "-14%"},
      {"smiles": "CC[C@@H](C)[C@H]1NC(=O)C(CC(C)C)NC(=O)[C@@H](CC(C)C)NC(=O)[C@H](Cc2c[nH]c3ccccc23)NC(=O)CNC(=O)[C@@H](CC(N)=O)NC1=O", "note": "(stereo partly drawn) (cyclo(GW[dL][ξL][dI][dN]))", "activity change, negative = inhibition": "124%"},
      {"smiles": "CO[C@H]1/C=C/CCCCC(=O)O[C@@H](/C(C)=C/[C@H](C)C(=O)C[C@H](O)CC2CC(=O)NC(=O)C2)[C@@H](C)C1", "activity change, negative = inhibition": "7.1%"},
      {"smiles": "O=Cc1ccc2n1C[C@]1(OC2)O[C@H](CO)[C@@H](O)[C@@H]1O", "activity change, negative = inhibition": "-30%"},
      {"smiles": "COc1cc(C2OCC3C(c4ccc(O)c(OC)c4)OCC23)ccc1O", "note": "(stereo not given)", "activity change, negative = inhibition": "43.6% [at 15.3 µM]"},
      {"smiles": "COC(=O)[C@@]1(C)CCC[C@]2(C)c3cc(OC)ccc3CC[C@@H]12", "activity change, negative = inhibition": "-44.7%"},
      {"smiles": "C[C@@]12CCC[C@@](C)(C(=O)OP(=O)(O)OC[C@H]3O[C@@H](n4cnc5c(N)ncnc54)[C@H](O)[C@@H]3O)[C@H]1C[C@@H](O)[C@@]13C[C@@H](CC[C@@H]21)[C@](C)(O)C3", "activity change, negative = inhibition": "43.6%"},
      {"smiles": "CO[C@@H](C[C@@H](C)[C@@H](O)/C=C/C=C/CNC(=O)C(C)(C)[C@H](O)\\C(C)=C/C=C\\C=C\\Cc1cnco1)[C@]1(O)[C@@H](C)C(=O)N(C)[C@@]12COC2=O", "activity change, negative = inhibition": "7.39%"},
      {"smiles": "COC(=O)c1cc2cc3c(c(O)c2c(=O)o1)OC1(CC3)CC2=C(O1)C(=O)c1c(O)c(OC)cc(OC)c1C2=O", "note": "(stereo not given)", "activity change, negative = inhibition": "-23%"},
      {"smiles": "C[C@]12CCC[C@](C)(C(=O)O)[C@@H]1CC[C@@]1(C)c3cocc3CC[C@H]21", "activity change, negative = inhibition": "-18.4%"},
      {"smiles": "CC(C)=CCCC(C)(O)[C@H]1CC=C(C)C(O)C1", "note": "(stereo not given in full)", "activity change, negative = inhibition": "-16.6%"},
      {"smiles": "COc1cc2c(cc1OC)[C@@H](c1ccc3c(c1)OCO3)C(C)[C@@H](C)C2=O", "note": "(stereo not given in full)", "Potency": "34.3 µM (active)"},
      {"smiles": "CC(C)C[C@@H]1c2c(O)c(C=O)c(O)c(C=O)c2O[C@]2(C)C=C[C@@H](C(C)C)C[C@H]12", "activity change, negative = inhibition": "-20.5%"}
    ]}
  ]
}
